Laboratory results: the supplement of paper PMC3334620
Whole data set: some 33,000 sequences, median “E-score (-0.5 to 0.5)” near -0.04, cut for the highest 2% near 0.36. The entries come from a sample that favours the highest values as a whole.

The sequences below were run against T1, Hmlalpha2 (UniProt P0CY09) (assay: PBM E-score (8-mer binding enrichment) (E-score (-0.5 to 0.5)); higher = stronger / more preferred TF binding). Conditions: protein concentration: 200 nM; construct: GST-full length.
T1 sequence: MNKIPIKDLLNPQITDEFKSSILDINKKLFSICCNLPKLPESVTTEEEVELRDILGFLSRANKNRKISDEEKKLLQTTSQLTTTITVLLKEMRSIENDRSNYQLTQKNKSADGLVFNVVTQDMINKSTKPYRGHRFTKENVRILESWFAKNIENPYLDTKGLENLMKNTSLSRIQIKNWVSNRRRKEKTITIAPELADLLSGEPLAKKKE
Procedure: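 Universal 'all 10-mer' protein binding microarrays (Agilent AMADID 015681) probed with GST-tagged S. cerevisiae TFs (full-length or DBD) made by in vitro transcription/translation (PURExpress), about 100-200 nM. Bound TF was detected with fluorescent anti-GST. Each ungapped 8-mer (which stands for itself and its reverse complement) is scored by the PBM enrichment score (E-score), a modified Wilcoxon-Mann-Whitney statistic from -0.5 to +0.5, computed with the Universal PBM Analysis Suite. Scale: above 0.35 generally sequence-specific binding.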

Sequence	PBM E-score
CGATCCGA	-0.256
AAACGATG	0.0541
TATGTTGA	0.364
CGTTACAA	0.318
CTTCACCA	-0.283
CTCGTAAG	0.172
TGGATACA	0.17
GTTAAACA	0.375
AAACGCGT	0.312
CATGTCAA	0.44
GCACATGA	0.0937
ATTACAAT	0.385
CCTATGTA	0.433
GTGTTAAC	0.462
ATTACGCG	0.467
CCGTTAAC	0.0773
AATACATC	0.368
AATTTCAC	0.0769
CCATGTTA	0.458
GTATAACA	0.378
ATCCTGCA	-0.0119
AACACAGC	0.379
GACACGGA	0.224
ATAATAAC	0.187
ACGTCTGC	-0.182

Sequence	PBM E-score
AGATGTAT	0.251
ATGTAATG	0.479
CAACACGC	0.367
ATGTTACC	0.317
TTATCGAA	0.0652
CCTGCGGC	-0.341
CATGTAGA	0.472
AGGTAATA	0.139
TAGGCGGA	0.0174
TGCCTACA	0.0851
GCTGCTTA	-0.0322
CCTGTAAG	-0.00273
CCTTGTAA	0.454
TCTGTAAA	0.278
GCTGTAAA	0.336
CCCACCAC	-0.191
AGGGTAAA	0.0323
CTCACATA	0.0587
GGTGCTCA	-0.179
GATGAAGC	-0.157
AAATGTAT	0.277
GCATAAGC	0.119
CCGGGGAG	-0.241
ATAGTGGC	-0.192
AGGAAACC	-0.0996

Sequence	PBM E-score
ACACGGGC	0.325
GGCTTGAC	-0.093
GAATAATA	0.168
CAGACACA	0.035
CCGGCTGC	0.0149
TCTAAACA	0.228
CATACATC	0.253
AATCAACG	0.202
AGTTAACA	0.392
GCGCAACC	-0.228
ACATACAT	0.421
CTGATACC	-0.15
GATTACTA	0.213
GCCATTTA	0.00861
GTTAACTA	0.362
CATGTTAG	0.422
AGGTTCTG	-0.0953
AAACAACA	0.367
CATACATA	0.329
AAACGTGA	0.168
CTGGAACC	-0.109
AGAGAATG	-0.0972
GCCGAGCC	-0.127
GTCGACCA	-0.0364
AGGGGAGC	-0.33

Sequence	PBM E-score
AGTTAACT	0.129
CAACCACG	0.111
ATGTAAGC	0.374
AGATGTAC	0.121
CGCTATAA	-0.00727
ACACGGTA	0.366
GTCTACAC	0.364
TGTATAAA	0.342
GTTATACA	0.4
ATTGTGTC	0.233
AAGCGTGA	-0.0159
ACACGGGA	0.371
CGAATGCA	0.145
ATCTACAG	0.151
ACGACATC	0.0415
ACACGATA	0.433
AAGAGCGA	-0.2
AAACACCG	0.196
CTCGTAGA	-0.0578
CTTACGCA	0.341
ACAGTGTA	0.244
CGTGTTTA	0.436
CCATGACG	-0.105
ATAAAGAA	0.0809
AAGTAAAA	0.121

Sequence	PBM E-score
ATTCTTAA	0.148
ACACGCGG	0.324
CGATGTGA	0.105
CGACACGC	0.243
CCACGCTC	-0.335
CACGTAAA	0.405
ATCTGGGG	-0.267
GTGTATAA	0.391
TGGATCCA	-0.063
AACACGAA	0.386
CCATGCTA	0.0439
AATTGCGT	0.201
CGTTAACG	0.211
GATACTCA	-0.0664
GACATAGA	0.145
GTATAATA	0.368
CGCATGGA	-0.0665
TAATGTGA	0.19
CTTTGGTC	-0.0966
GTGTCAAA	0.382
AAGTGTAG	0.0742
GCATACAC	0.256
CCATGTGA	0.184
CTGCCAGC	-0.238
TCGGAGCA	-0.279

Sequence	PBM E-score
GCCTATGA	-0.147
CCGCTCTC	-0.296
AGAGTGCA	-0.0981
GCATTTCA	-0.082
CGAATATA	-0.00331
ACATGAAA	0.302
CGTGTATA	0.452
ACTTGAGG	-0.203
GATTAAAC	0.155
ACCACGCT	-0.134
GGCCGACA	-0.247
CCCATATC	-0.145
CCATCTAC	0.0186
GCAAAGAC	-0.121
AGTGTTAT	0.269
AATACGTC	0.226
AACAAGGC	0.219
AGTCGGGG	-0.191
CAATATAC	0.131
CTGTAGAA	0.161
GAGTTAGA	-0.0875
ATATCGGA	-0.0245
ACCGTGTG	0.113
GGATGTCA	0.133
ATGTTTTC	0.421

Sequence	PBM E-score
CCAGGTAC	-0.122
AAGGAGCT	-0.163
CTCAGTAA	-0.0267
CCTGTAGA	0.0876
CCATAACA	0.333
CCATTGCG	-0.262
AACACGTT	0.403
AACACAAA	0.261
AGTCTGCG	-0.0616
ATTCTACG	0.157
GTGAAGCA	-0.113
AACACACA	0.391
CCACGATA	-0.11
AAGATCCG	-0.207
AGCTCTAT	-0.102
AGAAGGAA	-0.351
AAGTGCCG	0.00934
TACATCTA	0.263
TCTATACA	0.209
ACGTAACC	0.22
ACGCGATA	0.324
ATGGCGCC	-0.249
CATTACTA	0.225
CACATGGG	-0.0456
GAATCTTA	-0.127

Sequence	PBM E-score
ATAACACG	0.461
TACGTTAA	0.325
CCGCGTAA	0.426
GAAGCAAA	0.156
GAGCTATA	-0.0673
GCGCGTTA	0.372
GGCAACAA	0.0607
GGGAGAGA	-0.33
ATGTCAAT	0.4
CGTATGTA	0.356
CCATGACA	0.0453
CGCTCTGA	-0.135
ATCACACG	0.371
TATTAACA	0.428
ACGCGTAA	0.394
AAGTACAG	0.0583
GACATGCA	0.294
AGTGTGTG	0.127
CCTTGTAC	0.327
CTCTGACA	0.132
ATTAACAG	0.261
ATGTATCC	0.294
GAGACGAC	-0.19
AGTGTTGC	0.169
ACGATTCC	-0.04

Sequence	PBM E-score
GACACGCA	0.301
GGTTTACA	0.396
ATATAATA	0.199
CGAAGATA	-0.04
GCTTTACA	0.405
ACCTAGCC	-0.205
CAATACAG	0.0335
TACATAAA	0.369
TGTAAGAA	0.391
ACATTGCG	0.249
ACCTTACC	0.0897
AGGTGTAG	0.0925
AATTAGGC	-0.0388
TGTTAACA	0.426
ACTCATAC	-0.00755
CGTTGTAA	0.368
ATGTAAGG	0.313
AGTACACG	0.437
AAGTTAAT	0.187
GAGGAGAA	-0.191
GCGTGTCA	0.382
AAAGGGAC	-0.2
ACTTGGAT	0.0128
CCTTTACC	-0.204
GCCTGTAA	0.254

Sequence	PBM E-score
CAGCCGTC	-0.132
ACACGAAT	0.356
CCTACTCG	-0.202
ATTAACAC	0.455
CGTGTGTA	0.413
GAAACATA	0.192
TCCTATCA	-0.172
CACGTAAC	0.196
CCGTTCCG	-0.225
CGTAATAA	0.378
AGTACACA	0.387
GTATATAC	0.155
ATGTCTTG	0.0125
GTACATGA	0.426
CAGTACCG	-0.142
GACGTGAA	-0.0003
CGGCGGCC	-0.188
GGGTTACA	0.218
CTGTCAAA	0.18
ATTGTGTG	0.112
GATAACAA	0.324
AGTACAAT	0.25
CGTGGCTC	-0.209
TACGTAAA	0.41
ATTACGGG	-0.0184

Sequence	PBM E-score
ATATGCTG	-0.0833
AAACATGC	0.37
CCTCTCAC	-0.127
AACGTGTG	0.233
GACATTTA	0.191
ATACATAG	0.415
AGTACAAG	0.267
GCATTAGA	0.0569
GGTCTATA	0.121
CTAGATCC	-0.22
GTCGTGTA	0.464
AGTGAACA	0.154
CGAGAAAG	-0.0529
AGGCCTTC	-0.156
CACGTGAA	0.108
GAGTAGCA	-0.0964
AGGAAAAA	0.00347
ACATACAG	0.336
TCTTTAAA	0.0801
ATCTACTC	0.00965
GATGTTAA	0.383
CCTCCCGC	-0.0916
GCTATTCA	0.0214
AAACACAG	0.318
ACGACCCA	-0.0906

Sequence	PBM E-score
ACCATTAG	-0.0407
AACACGAT	0.439
GGGCGAAC	-0.178
ATGGTAGC	-0.037
ACACGGGT	0.391
CGTAAAAA	0.345
GTTGAGCA	0.111
GTTGCACA	0.0871
AGGGTACG	0.0138
CGCATGTA	0.422
TCTGCGCA	-0.00074
ACACAACG	0.377
CATGTCAG	0.314
AGTATACA	0.322
TATACATA	0.445
GGTAATAC	0.173
ACTACATA	0.378
TAAACACA	0.379
CGCGTGCA	-0.0161
CCATGAGG	-0.313
AATAAGCC	-0.212
AAACACGG	0.371
CACACAAG	0.248
AAAACATG	0.434
ACATAGGG	0.251

Sequence	PBM E-score
CCCCATTC	-0.266
CAATACAC	0.431
ATTTAACC	0.0603
AGTAGAGG	-0.226
GTTAACAA	0.366
AGATACAG	-0.0238
CACATTAG	-0.078
ACATGGGA	0.33
CCGGTGCA	-0.247
CCCTCGCC	-0.357
AACACAAG	0.326
AAGTAATG	0.196
CCCCCGCG	-0.241
GTATACAA	0.291
CCGCGTTA	0.336
GTTGTATA	0.38
GGTATACA	0.254
GGCCCGAA	-0.135
ATTACGTC	0.321
ACACATAA	0.364
ACCATGAT	-0.0585
GAGTATAA	0.169
CGTTTTTA	0.253
ATCCAGCA	-0.0498
GAGGCAGA	-0.265

Sequence	PBM E-score
ATGTTGTC	0.364
GGATGGAA	-0.175
GGTGGGGA	-0.0925
GTGTAAGA	0.401
ATAAACAA	0.323
AAACACGA	0.383
CGCTGATC	-0.177
CTCGCTAC	-0.181
AATCTACT	0.098
ATAATTAC	0.357
CTCCTCGC	-0.164
ACATGCCT	0.3
GAGACGGA	-0.095
GCGCGGTA	0.0518
CACACCGC	-0.0386
AAATACAT	0.441
AATTACTA	0.257
ACACGCCG	0.274
TCCTCGCA	-0.204
GCGTATAC	0.371
GAGATAAA	0.0648
TAGATATA	0.0377
ATGTGAAT	0.297
ACACGATC	0.426
ACACGGCT	0.32
